39 compounds from PubChem BioAssay (NCI) can be followed below.

Where “and” joins values, the source holds several entries; their conditions need not be identical. Equal values may be shown once. Compounds without any hit were thinned out: in the full panel of roughly 83,000, 20% have a hit.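 Interpretation: 100, growth as untreated; towards 0, rising growth inhibition; 0, no net growth; 0 to -100, cell death. Compounds scoring below 10 were considered active.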 A number with no mark means an inactive call. Calls of active or inactive are those of the source.

In the first assay the test system is OVCAR-4 ovarian. In words: NCI-60 one-dose screen, 48 h (100 = growth as untreated, 0 = no growth, -100 = all killed). To be noted: 4.75 µM. On the procedure:
Growth inhibition of the OVCAR-4 human tumor cell line is measured as a screen for anti-cancer activity. Cells are grown in 96 well plates and exposed to the test compound for 48 hours. Compounds are tested at a single concentration, which is 10^-5 M for most compounds. The reported endpoint is percent growth (GI% or GIPRCNT), where numbers from 0 - 100% represent growth inhibition, and numbers from -100% - 0 represent cell death. For example, a value of 40 represents 60% growth inhibition. A value of 0 means no net growth occurred over the course of the experiment. A value of -40 indicates 40% of cells at the beginning of the experiment died by the end of the experiment. A value of -100 means all cells are dead at the end of the experiment.
NCI-60 Human Tumor Cell Lines Screen was performed using the standard one-dose NCI protocol, which is described in more detail at https://dtp.cancer.gov/discovery_development/nci-60/default.htm.
Compounds with GIPRCNT values below 10 were considered active. Activity score was based on GIPRCNT using the following formula: […]
Score is 0 for GIPRCNT values of 100 or above, 50 for GIPRCNT values of 0, and 100 for GIPRCNT values of -100.
As to `CC(=O)OCC1OC([S-])C(OC(C)=O)C(OC(C)=O)C1OC(C)=O.[Au+].c1ccc(CN2[CH-]N(Cc3ccccc3)C(c3ccccc3)=C2c2ccccc2)cc1`, the growth is 12.6%.

Staying with this assay, now noted: 10 µM.
With `CC(=O)OCC1OC([S-])C(OC(C)=O)C(OC(C)=O)C1OC(C)=O.[Au+].c1ccc(CN2[CH-]N(Cc3ccccc3)C(c3ccccc3)=C2c2ccccc2)cc1`, the growth was 34.2%.

Still in this assay, the particulars now being: 10 µM unless noted.
Take `CCCCS(=O)(=O)Cl`: the growth was 97.8%.
Turning to `O=S(OO)c1cc(Cl)c(O)c(Cl)c1` (stereo not given), the growth was 89.9%.
Consider `C=CC[PH+](c1ccccc1)c1ccccc1.C=CC[PH+](c1ccccc1)c1ccccc1.[Pt+2].[S-]c1nc2ccccc2[nH]1.[S-]c1nc2ccccc2[nH]1`, for which the growth was 4.93% (active).
On the same count and under the same terms, the result for `CC(C)c1cccc(C(C)C)c1O` reads 107% and 95.3%; that for `CC[C@H](C)[C@H]1O[C@]2(C=C[C@@H]1C)C[C@@H]1C[C@@H](C/C=C(\C)[C@@H](O[C@H]3C[C@H](OC)[C@@H](O[C@H]4C[C@H](OC)[C@@H](NC)[C@H](C)O4)[C@H](C)O3)[C@@H](C)/C=C/C=C3\CO[C@@H]4[C@H](O)C(C)=C[C@@H](C(=O)O1)[C@]34O)O2`, -1.85% (active); that for `CN(C)[C@@H]1C(=O)C(C(N)=O)=C(O)[C@@]2(O)C(=O)C3=C(O)c4c(O)ccc(Cl)c4[C@@](C)(O)[C@H]3C[C@@H]12`, 98.3% and 98.6%.
Still for that read-out and setting: the figure for `O=[N+]([O-])c1cc(Cl)c(Cl)c([N+](=O)[O-])c1Cl` is 29.3%.
On the same count and under the same terms, the figure for `COC(=O)C1=CCCN(C)C1` is 107% and 101%; for `c1ccc2c(c1)sc1ccccc12` it is 105%.
On to `CCC1CCC(=O)O1` (stereo not given), for which the growth is 96.6% and 112%.
The same measure, in the same setting: the result for `O=C(Cc1ccccc1)NC(O)C(Cl)(Cl)Cl` (stereo not given) reads 105%; that for `COC(=O)C1=CO[C@@H](C)[C@@H]2CN3CCc4c([nH]c5cc(OC)ccc45)[C@@H]3C[C@H]12`, 107%.
On the same count and under the same terms, the figure for `C[C@]12CCc3sc(Nc4ccc(O)cc4)nc3C1=CC[C@@H]1[C@@H]2CC[C@]2(C)C(=O)CC[C@@H]12` is 57.1%.
Regarding `O=C1c2ccccc2C(=O)N1N1CC1c1ccccc1` (stereo not given), the growth was 101%.
On the same count and under the same terms, the figure for `CCC(Br)(CC)C(=O)NC(N)=O` is 101%; for `C[C@]12C[C@H](c3ccoc3)OC(=O)[C@H]1CC[C@@]1(C)[C@@H]2[C@H]2C=C[C@]1(O)C(=O)O2` it is 93.7%; for `O=C(O)C(Br)CBr` (stereo not given) it is 97.1%.
For `COc1cc(-c2ccc(N)c(OC)c2)ccc1N`, the growth was 104%.
On the same count and under the same terms, the figure for `C[C@]12CCc3sc(Nc4ccc(OC(F)(F)F)cc4)nc3C1=CC[C@@H]1[C@@H]2CC[C@]2(C)C(=O)CC[C@@H]12` is 64%; for `O=[N+]([O-])c1ccc(CI)cc1` it is 102%; for `C=CC1CN2CCC1CC2C(O)c1ccnc2ccccc12` (stereo not given) it is 129%.
In the case of `O=P(O)(Nc1ccccc1)Nc1ccccc1`, the growth was 99.9%.
On the same count and under the same terms, the result for `CC1(C)C=Cc2c(ccc3c2[N+]([O-])=C2C3=C[C@@]34NC(=O)[C@]5(CCCN5C3=O)C[C@@H]4C2(C)C)O1` reads 43.5%.
On the same count and under the same terms, the result for `O=[N+]([O-])c1cc(Br)c(O)c(Br)c1` reads 122%; that for `CN(C)C(=S)SSC(=S)N(C)C`, 107% and 106%.
Same read-out and setting: the result for `Cc1ccc(C(=O)O[C@H](C(=O)O)[C@H](OC(=O)c2ccc(C)cc2)C(=O)O)cc1` reads 103%; that for `O=Cc1cn(Cc2ccccc2)c2ccccc12`, 55.1%; that for `CC1(C)N=C(N)N=C(N)N1c1ccc(CCC(=O)Nc2ccc(S(=O)(=O)F)cc2)cc1`, 92.8%.
Turning to `CC[PH+](CC)CC.O=COC1OC([S-])C(OC=O)C(OC=O)C1OC=O.[Au+]` (stereo not given), the growth was -89.8% (active).
On the same count and under the same terms, the figure for `CN1[C@@H](CC(=O)c2ccccc2)CCC[C@H]1CC(=O)c1ccccc1` is 107%; for `C/C=C(/C)C(=O)O[C@H]1CC[C@@]2(C)[C@@H]3CC[C@H]4[C@]5(O)C[C@H](O)[C@@]6(O)[C@@H](CN7C[C@@H](C)CC[C@H]7[C@@]6(C)O)[C@]5(O)C[C@@]42O[C@@]13O` it is 102%.
As to `O=C/C=C/c1ccco1`, the growth was 105%.
As to `COc1cc(/C=C\[N+](=O)[O-])ccc1OCc1ccccc1`, the growth is 85.3%.
On the same count and under the same terms, the figure for `C[C@]12CCc3sc(Nc4ccc(F)cc4)nc3C1=CC[C@@H]1[C@@H]2CC[C@]2(C)C(=O)CC[C@@H]12` is 76.8%.
On the same count and under the same terms, the figure for `COc1ccn(C)c(=O)c1C#N` is 114%; for `O=c1c2ccccc2nc(-c2ccccc2Cl)n1-c1nnc(C(F)(F)F)s1` it is 37.5%; for `CC1=CC(=O)CCC12CCOC2=O` (stereo not given) it is 93.8%.
Same read-out and setting: the result for `Cc1cc(NC(=O)NCCCOc2ccc(N3C(N)=NC(N)=NC3(C)C)cc2Cl)ccc1S(=O)(=O)F` reads 34.5%.
